FMDV inh: High Throughput Screening for Foot and Mouth Disease Virus Antivirals; hit rate 1.2% among 410,000; AID 1159524, 2015; FMDV antiviral cell-based qHTS; Potency, µM (top dose mostly 57.9 µM), inactives show top-dose activity change, negative = inhibition, actives largely listed as inhibitors; calls by dose curve; tested in HEK293T cells; also: read-out not given here; potency is read from the fitted curve at half-maximal effect; nearly all actives have a fitted effect of over 45% in size
HCMV inh: qHTS Assay for inhibitors of the human cytomegalovirus (HCMV); HFF cells, HCMV-luciferase reporter, 72 h; hits give low values; activity change, negative = inhibition, % at 57.5 µM; hit rate 4.5% among 410,000; AID 1259415, 2018; in the data active = activity change below about -60%; inconclusive = no clear call, values can overlap the other calls; inactive = above about -39%
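Two compound doses tested in HFFs infected with HCMV-luciferase, MOI 1 PFU/cell, 72 h at 37C. Lysate luminescence read with OneGlo; data normalized against buffer-only and 10uM Salinomycin inhibitor controls.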
Marburg entry inh: qHTS for inhibitors of binding or entry into cells for Marburg Virus | Marburg virus pseudotyped entry inhibition, cell reporter | Potency, µM (titrated, usually from 37.8 µM), for inactives: top-dose activity change, negative = inhibition, actives largely listed as inhibitors | hit rate 1.8% among 300,000 | AID 540276, 2011; calls by dose curve; tested in HEK293 cells; also: potency is read from the fitted curve at half-maximal effect
Lassa entry inh: qHTS for Inhibitors of binding or entry into cells for Lassa Virus; hit rate 1.2% among 300,000; AID 540256, 2011; Lassa virus pseudotype entry inhibition, cell reporter; Potency, µM (titrated, usually from 37.9 µM), for the others: at the highest dose activity change, negative = inhibition, usual class: inhibitors; calls by dose curve; tested in HEK293 cells; also: potency is read from the fitted curve at half-maximal effect; nearly all actives have a fitted effect of over 50% in size
Numbers without * were called inactive; [ ] = dose if it differs, or a comment. Rows were chosen to be rich in hits. Some 6.2% of all compounds tested hit in one or more screens of this group. % is scaled to controls: 0 for no effect and ±100 for the full control effect.

What do the screens show for `COc1ccc(Nc2cc(C(=O)NCc3ccccc3)c3ccccc3n2)cc1`?
FMDV inh: 4.8%; HCMV inh: inconclusive; Marburg entry inh: inconclusive; Lassa entry inh: -5.7%[46.1 µM]

Results for O=C1NC(Cc2ccc(O)cc2)c2nc3ccc(Br)cc3c(=O)n2-c2ccc(Cl)cc21 (centres undefined) ?
HCMV inh: 11.9

What do the screens show for `COc1ccccc1N1CCN(C(=O)CCc2c(C)nn(-c3ccc(N4CCCC4)nn3)c2C)CC1`?
FMDV inh: -26.4%; HCMV inh: 11.0; Lassa entry inh: -3.3%[46.1 µM]

How did COc1cc(C(=O)NC2CCCCC2)ccc1OC1CCN(C(C)=O)CC1 do in these assays?
FMDV inh: 2.1%; HCMV inh: 36.5; Marburg entry inh: 0.7%[46.1 µM]; Lassa entry inh: -13.1%[46.1 µM]

How did Clc1ccc(-c2noc(CSc3nnc(-c4ccncc4)n3-c3ccccc3)n2)cc1 do in these assays?
FMDV inh: 25.1µM*; HCMV inh: -101.3*; Marburg entry inh: inconclusive; Lassa entry inh: -28.4%

How did O=C(c1cccs1)N1CCC(C(=O)N2CCN(Cc3ccc4c(c3)OCO4)CC2)CC1 do in these assays?
FMDV inh: inconclusive; HCMV inh: inconclusive; Marburg entry inh: inconclusive; Lassa entry inh: -3.3%

What do the screens show for `COc1cc2cc(c1Cl)N(C)C(=O)CC(OC(=O)C(C)N(C)C(C)=O)C1(C)OC1C(C)C1CC(O)(NC(=O)O1)C(OC)C=CC=C(C)C2` (centres undefined)?
FMDV inh: -10.5%; HCMV inh: -80.5*; Marburg entry inh: -10.3%; Lassa entry inh: inconclusive

Results for CCC(=O)N1CCN(c2ccc(Cl)cc2NC(=O)c2ccc([N+](=O)[O-])o2)CC1 ?
FMDV inh: inconclusive; HCMV inh: inconclusive; Marburg entry inh: inconclusive; Lassa entry inh: -22.9%[46.1 µM]

How did NSc1nc(N)c2nc(-c3ccccc3)c(-c3ccccc3)nc2n1 do in these assays?
FMDV inh: inconclusive; HCMV inh: 32.2; Marburg entry inh: -16.1%[46.1 µM]; Lassa entry inh: -4.7%

Results for Cc1onc(-c2ccccc2)c1C(=O)NC(=S)NNC(=O)c1ccccc1O ?
FMDV inh: inconclusive; HCMV inh: -69.8*; Marburg entry inh: 3.16µM*; Lassa entry inh: inconclusive

What do the screens show for `COc1cc(C2NCC(c3ccc(Cl)cc3Cl)c3c2[nH]c2ccccc32)cc(OC)c1OC` (centres undefined)?
FMDV inh: -28.3%; HCMV inh: inconclusive; Marburg entry inh: 15.8µM*; Lassa entry inh: inconclusive

How did CN(C)CCNC(=O)C(=O)NCC1OCCN1S(=O)(=O)c1ccc(F)cc1 (centres undefined) do in these assays?
FMDV inh: -17.3%; HCMV inh: 13.3

What do the screens show for `Cc1ccc(NC(=O)c2cc(C)nc3ccccc23)cc1`?
FMDV inh: -1.1%; HCMV inh: 14.7

What do the screens show for `CC1CCN(S(=O)(=O)c2cn(CC(=O)Nc3ccc(F)cc3)c(=O)c3ccccc23)CC1`?
FMDV inh: 8.8%; HCMV inh: -3.2; Marburg entry inh: 5.62µM*; Lassa entry inh: inconclusive

What do the screens show for `Cc1ccc(NC(=O)CN2CCCC2c2cccs2)cc1S(=O)(=O)N1CCCCC1` (centres undefined)?
FMDV inh: inconclusive; HCMV inh: -63.4*

Results for O=C(NCC1COc2ccccc2O1)c1c[nH]c2ccc(S(=O)(=O)N3CCOCC3)cc2c1=O (centres undefined) ?
FMDV inh: -14.2%; HCMV inh: 3.2; Marburg entry inh: -17.8%; Lassa entry inh: inconclusive

How did COCCn1c(SCC(=O)Nc2cc(C)on2)nc2ccccc2c1=O do in these assays?
FMDV inh: -10.0%; HCMV inh: -9.5

Results for COc1cc2c(cc1OC)C(c1ccc(-c3cc(Cl)ccc3Cl)o1)=NCC2 ?
FMDV inh: 17.8µM*; Marburg entry inh: inconclusive; Lassa entry inh: inconclusive

What do the screens show for `CCn1cc(C(=O)NCc2ccc3c(c2)OCO3)c(=O)c2cc(F)c(N3CCN(C(=O)c4ccco4)CC3)cc21`?
FMDV inh: 14.1µM*; HCMV inh: -73.0*; Marburg entry inh: inconclusive; Lassa entry inh: inconclusive

How did COc1cccc(OC)c1OCC(=O)Nc1ccc(S(=O)(=O)N2CCCC2)cc1 do in these assays?
FMDV inh: 25.1µM*; HCMV inh: -25.0

Results for COc1ccc(OC)c(S(=O)(=O)Nc2ccc3oc(C)c(C(C)=O)c3c2)c1 ?
FMDV inh: 11.2%; HCMV inh: -24.3; Marburg entry inh: -6.3%[46.1 µM]; Lassa entry inh: -5.2%

Results for CCOc1ccc(Br)cc1CNc1ccc2c(c1)OCCO2 ?
FMDV inh: -19.2%; HCMV inh: -64.9*; Marburg entry inh: inconclusive; Lassa entry inh: -8.4%

What do the screens show for `C#CCN(C[C@@H]1[C@@H](OC(=O)NCCCCCC)[C@@H](OC(=O)NCCCCCC)Cn2c(=O)ccc(=O)n21)S(=O)(=O)c1ccc(C)cc1`?
FMDV inh: 12.6µM*; HCMV inh: -103.6*

Results for COc1ccc(-c2noc(CCC(=O)NC3CCCC3)n2)cc1 ?
FMDV inh: -4.8%; HCMV inh: inconclusive; Marburg entry inh: 0.7%[46.1 µM]; Lassa entry inh: -7.8%[46.1 µM]

Results for Cc1ccc(-c2nc3ccccc3[nH]2)cc1NC(=O)COc1ccccc1[N+](=O)[O-] ?
FMDV inh: 0.0%; HCMV inh: -87.6*; Marburg entry inh: -17.3%[46.1 µM]; Lassa entry inh: inconclusive

Results for CC(=O)Nc1ccc(CN(C)c2c(C)nc3ccc(C(=O)N(C)Cc4ccccc4)cn23)cc1 ?
FMDV inh: -16.8%; HCMV inh: 0.8

What do the screens show for `O=C(CN1C(=O)CSc2ccc(S(=O)(=O)N3CCCC3)cc21)Nc1cccc(Cl)c1`?
FMDV inh: -17.2%; HCMV inh: -9.6; Lassa entry inh: -1.9%[46.1 µM]

What do the screens show for `CCCC(=O)NC(c1ccccc1)c1ccc2cccnc2c1O` (centres undefined)?
FMDV inh: -15.9%; HCMV inh: -101.6*; Marburg entry inh: inconclusive; Lassa entry inh: inconclusive

Results for CCOn1c(=O)c(-c2ccc(Cl)cc2)[n+]([O-])c2ccccc21 ?
FMDV inh: -21.2%; HCMV inh: -8.7; Marburg entry inh: 12.8%; Lassa entry inh: 9.3%

How did Cc1nc(NC(=O)/C=C/c2ccccc2)n[nH]1 do in these assays?
FMDV inh: inconclusive; HCMV inh: -96.3*; Marburg entry inh: inconclusive; Lassa entry inh: inconclusive

How did O=C(CN1C(=O)NC(Cc2c[nH]c3ccccc23)C1=O)NCCc1ccc(F)cc1 (centres undefined) do in these assays?
FMDV inh: -13.1%; HCMV inh: 25.8

Results for Cc1cc2cc(CNS(=O)(=O)c3ccc4ccccc4c3)ccc2n1C ?
FMDV inh: -11.3%; HCMV inh: 14.3

How did COc1ccc(C(=O)CN2CCN(c3ccc(F)cc3)CC2)cc1OC do in these assays?
FMDV inh: -9.4%; HCMV inh: inconclusive; Marburg entry inh: 0.1%; Lassa entry inh: 25.2%

What do the screens show for `S=C(NCCc1ccccc1)N1CCC2CC1c1cc(-c3ccc4c(c3)OCO4)ccc12` (centres undefined)?
FMDV inh: -8.6%; HCMV inh: -74.5*

Source: PubChem BioAssay
